The full list was thinned out, with hits kept by preference.
12-LOX inh = Primary qHTS assay for inhibitors of human arachidonate 12S-lipoxygenase (ALOX12): Round 2; Polyunsaturated fatty acid lipoxygenase ALOX12 (Homo sapiens), P18054; purified 12hLO, xylenol orange hydroperoxide absorbance; Potency, µM (highest dose often 108 µM), inactives show at the highest dose activity change, negative = inhibition, usual class: inhibitors; actives 1.1% (n = 580,000); note: potency is the fitted concentration of half-maximal effect
Target sequence (P18054 whole entry, looked up): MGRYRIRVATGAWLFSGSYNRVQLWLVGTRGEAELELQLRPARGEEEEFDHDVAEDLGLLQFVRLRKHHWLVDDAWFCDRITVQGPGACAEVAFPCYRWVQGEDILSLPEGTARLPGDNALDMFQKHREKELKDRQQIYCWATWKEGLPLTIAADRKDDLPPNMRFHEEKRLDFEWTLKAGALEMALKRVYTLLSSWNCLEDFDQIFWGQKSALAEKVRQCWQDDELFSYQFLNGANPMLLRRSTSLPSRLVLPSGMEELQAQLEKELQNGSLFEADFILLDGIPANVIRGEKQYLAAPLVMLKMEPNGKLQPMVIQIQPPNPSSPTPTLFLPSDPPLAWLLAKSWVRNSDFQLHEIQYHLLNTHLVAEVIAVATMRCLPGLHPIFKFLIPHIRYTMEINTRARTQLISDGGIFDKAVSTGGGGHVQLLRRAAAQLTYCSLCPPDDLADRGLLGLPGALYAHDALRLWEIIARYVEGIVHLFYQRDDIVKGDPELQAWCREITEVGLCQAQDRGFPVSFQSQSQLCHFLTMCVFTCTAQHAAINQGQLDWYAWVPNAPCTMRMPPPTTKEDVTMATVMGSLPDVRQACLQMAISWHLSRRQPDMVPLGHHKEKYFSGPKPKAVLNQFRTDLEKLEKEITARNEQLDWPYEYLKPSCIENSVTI
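Hydroperoxide product was detected by ferrous iron/xylenol orange as the 573 to 405 nm absorbance ratio. Arachidonic acid at 40 uM (final) was turned over for 30 min at room temperature by 150 nM human 12hLO, pH 7.0 Hepes buffer, after 15 min compound preincubation.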
HT1080 IDH1KD tx = qHTS for induction of synthetic lethality in tumor cells producing 2HG: qHTS for the HT-1080-IDH1KD cell line; HT-1080 IDH1 knockdown viability, ATP luminescence, 48 h; Potency, µM (series often up to 46.1 µM), inactives show at the top dose activity, negative = toxicity, usual class: cytotoxic; actives 2% (n = 360,000);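 note: potency is the fitted concentration of half-maximal effect; 0% = DMSO wells and -100% = cell-free medium wells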
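Knockdown cells (IDH1KD HT-1080) received compounds 2 h after plating at 750 cells/well and were kept 48 h at 37 °C in 5% FBS RPMI. A CellTiter-Glo luminescence read gave % activity for curve fitting.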
TDP1 cell CPT = qHTS for Inhibitors of human tyrosyl-DNA phosphodiesterase 1 (TDP1): qHTS in cells in presence of CPT; chicken DT40 Tdp1-/-;hTDP1 cells + 20 nM CPT, ATP luminescence, 48 h; Potency, µM (doses to about 46.2 µM), without a hit: top-dose activity change, negative = growth inhibition, hits mostly inhibitors; actives 12% (n = 420,000); AID 686979, 2013; note: potency is the fitted concentration of half-maximal effect; nearly all actives have a fitted effect of over 55% in size
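Cell growth measured by CellTiter-Glo luminescence after a minimum 48 h, 37 C compound exposure with 20 nM CPT in Tdp1-knockout DT40 cells stably expressing hTDP1, seeded 400/well; qHTS titration format.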
DT40 TDP1 no CPT = qHTS for Inhibitors of human tyrosyl-DNA phosphodiesterase 1 (TDP1): qHTS in cells in absence of CPT; DT40 Tdp1-/- hTDP1 cells, no CPT, ATP luminescence, 48 h; actives 15% (n = 420,000); Potency, µM (titrated, usually from 46.2 µM), for the others: top-dose activity change, negative = growth inhibition, hits mostly inhibitors; note: potency is the fitted concentration of half-maximal effect; nearly all actives have a fitted effect of over 55% in size
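Growth of hTDP1-complemented DT40 Tdp1-knockout cells is measured by ATP luminescence after at least 48 hr compound exposure at 37 °C, with DMSO substituting for the 20 nM CPT used in the parallel screen.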
IL-1B inflam inh = qHTS for Inhibitors of Inflammasome Signaling: IL-1-beta AlphaLISA Primary Screen. actives 4.7% (n = 360,000). AID 743279, 2014. activity change, % at 57.5 µM. THP-1 LPS/ATP IL-1B secretion, AlphaLISA, 16 h; hits give low values; in the data active = activity change below about -50%; inconclusive = mostly about -30% to -49%
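Secreted IL-1B measured by AlphaLISA bead assay after 16 h compound exposure of THP-1 cells; compounds (final up to 57.5 uM) added 1 h before LPS (250 ng/mL) and ATP (1.25 mM) stimulation; lower signal means less secretion.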
HT1080-NT tox = qHTS for induction of synthetic lethality in tumor cells producing 2HG: qHTS for the HT-1080-NT fibrosarcoma cell line; HT-1080-NT fibrosarcoma viability, CellTiter-Glo ATP luminescence, 48 h; AID 686970, 2013; actives 1.6% (n = 360,000); Potency, µM (series often up to 46.1 µM), for the others: at the highest dose activity, negative = less viability, most hits filed as cytotoxic;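 note: NT is the 2HG producing partner of a matched IDH1 knockdown line; potency is the fitted concentration of half-maximal effect; 0% = DMSO-treated cells and -100% = media-only wells without cells; nearly all actives have a fitted effect of over 55% in size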
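Viability of the 2HG-overproducing fibrosarcoma line after 48 hours of compound exposure at 37 degrees C was determined by luminescence with CellTiter-Glo, and concentration-effect curves were then fitted and categorized.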
Numbers without * were called inactive; [ ] = another dose, or the depositor's remark. Unless noted, calls come from the whole dose curve; as a rule, active = well fitted curve in the direction sought with a large enough effect; inconclusive = small, poorly fitted or top-dose-only effect, or another doubt; inactive = no such curve, though single readings can be large; an effect the other way counts as inactive or inconclusive. Unless noted, % is set by controls: 0 for no effect and ±100 for the full control effect.

Screening CCOC(=O)C(C)Sc1nnc2c3ccccc3n(C)c2n1 (stereo unspecified) returned 12-LOX inh -1.7%, HT1080 IDH1KD tx 2.1%, TDP1 cell CPT 3.8%, DT40 TDP1 no CPT 5.9%, IL-1B inflam inh 56.1 and HT1080-NT tox 10.1%.
For CCN(CC)CCSc1nc2ccccc2c(=S)n1-c1ccccc1 the results were 12-LOX inh inconclusive, HT1080 IDH1KD tx inconclusive, TDP1 cell CPT inconclusive, DT40 TDP1 no CPT 23.1µM*, IL-1B inflam inh -56.0* and HT1080-NT tox inconclusive.
Screening CN(C)CC1(O)CCCN(Cc2cccc3ncccc23)C1 (stereo unspecified) returned 12-LOX inh 121.6%.
Screening COc1ccc(N(C(=O)c2cnccn2)C(C(=O)NC2CCCCC2)c2ccc(Cl)cc2)cc1 (stereo unspecified) returned 12-LOX inh 6.2%, HT1080 IDH1KD tx 0.8%, TDP1 cell CPT -0.3%, DT40 TDP1 no CPT -3.2%, IL-1B inflam inh 3.6 and HT1080-NT tox 0.0%.
For COc1ccccc1N1CCN(C(=O)c2ccc(CS(=O)c3ccccc3C)o2)CC1 (stereo unspecified) the results were 12-LOX inh -17.1%, TDP1 cell CPT 11.6µM* and DT40 TDP1 no CPT 13µM*.
`Cc1cc(C(C)(C)C)oc1C(=O)N(CC(=O)NC1CCCC1)c1c(C)cccc1C` gave 12-LOX inh -29.1%, HT1080 IDH1KD tx inconclusive, TDP1 cell CPT 11.6µM*, DT40 TDP1 no CPT 5.17µM*, IL-1B inflam inh -27.3 and HT1080-NT tox inconclusive.
For CC(=O)/C(=C/c1ccccc1)C(=O)Nc1ccccc1C the results were 12-LOX inh 6.2%, HT1080 IDH1KD tx inconclusive, TDP1 cell CPT inconclusive, DT40 TDP1 no CPT 4.61µM*, IL-1B inflam inh -104.3* and HT1080-NT tox inconclusive.
Screening Cc1nn(Cc2ccc(Cl)cc2)c(C)c1NC(=O)C1CC=CCC1C(=O)O (stereo unspecified) returned 12-LOX inh -0.6%, HT1080 IDH1KD tx 6.3%, TDP1 cell CPT inconclusive, DT40 TDP1 no CPT 16.4µM*, IL-1B inflam inh 9.3 and HT1080-NT tox 7.7%.
`CCN1C(=O)CSC1=NC12CC3CC(CC(C3)C1)C2` gave 12-LOX inh -9.4%, HT1080 IDH1KD tx 4.6%, TDP1 cell CPT inconclusive, DT40 TDP1 no CPT inconclusive, IL-1B inflam inh -65.8* and HT1080-NT tox -0.2%.
Screening Cc1c(-c2ccccc2)c(=O)oc2cc(OC(=O)c3ccco3)ccc12 returned 12-LOX inh 17.4%.
CCOc1ccc(S(=O)(=O)c2c(C(=O)c3ccccc3)cnc3cc4c(cc23)OCCO4)cc1 was read as 12-LOX inh 0.2%, HT1080 IDH1KD tx -2.1%, TDP1 cell CPT inconclusive, DT40 TDP1 no CPT 10.3µM*, IL-1B inflam inh -25.6 and HT1080-NT tox 1.3%.
For CC1CCCCC1NC(=S)NC(=O)c1sc2ccccc2c1Cl (stereo unspecified) the results were 12-LOX inh -9.2%, HT1080 IDH1KD tx 15.8%, TDP1 cell CPT -23.7%, DT40 TDP1 no CPT inconclusive, IL-1B inflam inh 36.4 and HT1080-NT tox 10.0%.
CC(Sc1nc2ccccc2c(=O)n1C)C(=O)NC1CCCCC1C (stereo unspecified) was read as HT1080 IDH1KD tx -7.3%, TDP1 cell CPT 4.11µM*, DT40 TDP1 no CPT 2.31µM*, IL-1B inflam inh -4.5 and HT1080-NT tox -2.7%.
For O=C(Nc1cccc(Cl)c1)c1ccc2sc([C@@H]3O[C@H](CO)[C@H](O)[C@H](O)[C@H]3O)nc2c1 the results were 12-LOX inh -3.7%, HT1080 IDH1KD tx 15.9%, TDP1 cell CPT 0.0%, DT40 TDP1 no CPT -1.0%, IL-1B inflam inh 1.6 and HT1080-NT tox 6.0%.
Screening CC(C)(C)c1nnc2sc(SCC(=O)c3cccs3)nn2c1=O returned 12-LOX inh inconclusive, HT1080 IDH1KD tx -22.2%, TDP1 cell CPT inconclusive, DT40 TDP1 no CPT 25.9µM*, IL-1B inflam inh -19.4 and HT1080-NT tox -19.6%.
Screening COC(=O)[C@@]1(Cc2ccc(F)cc2)[C@H]2c3cc(C(=O)N4CCCC4)n(Cc4ccc(C)o4)c3C[C@H]2CN1C(=O)c1ccccc1 returned 12-LOX inh -21.7%, HT1080 IDH1KD tx 20.6µM*, TDP1 cell CPT inconclusive, DT40 TDP1 no CPT inconclusive, IL-1B inflam inh -86.9* and HT1080-NT tox inconclusive.
For COc1ccccc1N1CCN(c2ncnc3c2cnn3-c2cccc(Cl)c2)CC1 the results were 12-LOX inh 4.5%, TDP1 cell CPT inconclusive and DT40 TDP1 no CPT inconclusive.
For CCO[C@@H]1OC(C(=O)N2CCN(C)CC2)=C[C@H](c2ccc(C(F)(F)F)cc2)[C@H]1CCCO the results were 12-LOX inh -11.0%, HT1080 IDH1KD tx 0.3%, TDP1 cell CPT -22.5%, DT40 TDP1 no CPT -10.4%, IL-1B inflam inh 12.3 and HT1080-NT tox 0.3%.
CC(=O)c1cc2c(cc1NC(=O)Cn1c(=O)n(C)c(=O)c3sccc31)OCO2 was read as 12-LOX inh -37.8%.
Screening Clc1ccc(CCNC(c2nnc(-c3ccccc3)o2)c2ccccc2Cl)cc1 (stereo unspecified) returned 12-LOX inh -8.4%, TDP1 cell CPT 18.4µM* and DT40 TDP1 no CPT 23.1µM*.
Screening Cc1nc(NC(=O)c2ccccc2)sc1-c1csc(NCCc2ccccc2)n1 returned 12-LOX inh inconclusive, HT1080 IDH1KD tx -23.1%, TDP1 cell CPT 23.1µM*, DT40 TDP1 no CPT 16.4µM*, IL-1B inflam inh 2.2 and HT1080-NT tox -18.7%.
OCCNc1nc2ccccc2n1CCN1CCCCC1 was read as 12-LOX inh inconclusive, HT1080 IDH1KD tx 20.6%, TDP1 cell CPT -13.2%, DT40 TDP1 no CPT 1.7%, IL-1B inflam inh -7.3 and HT1080-NT tox 2.9%.
For FC(F)(F)c1cccc(NCc2n[nH]c(=S)n2C2CCCCC2)c1 the results were 12-LOX inh inconclusive, HT1080 IDH1KD tx -2.8%, TDP1 cell CPT inconclusive, DT40 TDP1 no CPT 13µM*, IL-1B inflam inh -13.9 and HT1080-NT tox -7.5%.
C=CCn1c(SCc2csc(-c3ccc(Cl)cc3)n2)nnc1-c1ccccc1OC was read as 12-LOX inh -25.1%, HT1080 IDH1KD tx inconclusive, TDP1 cell CPT 23.1µM*, DT40 TDP1 no CPT inconclusive, IL-1B inflam inh -29.2 and HT1080-NT tox -19.2%.
Screening Cc1ccc(S(=O)(=O)n2c(N)nc3ccccc32)cc1 returned 12-LOX inh 13.6%, HT1080 IDH1KD tx -27.5%, TDP1 cell CPT inconclusive, DT40 TDP1 no CPT -25.9%, IL-1B inflam inh 11.4 and HT1080-NT tox -23.4%.
For O=C(N/N=C/c1ccccn1)c1ccc(Cl)cc1 the results were 12-LOX inh 485.2%, HT1080 IDH1KD tx inconclusive, TDP1 cell CPT 11.6µM*, DT40 TDP1 no CPT 11.6µM*, IL-1B inflam inh -101.5* and HT1080-NT tox -21.0%.
Screening Cc1cc(C(=O)N2CCCC(CO)(Cc3ccc(F)cc3F)C2)nn1C (stereo unspecified) returned 12-LOX inh 0.4%, HT1080 IDH1KD tx 2.4%, TDP1 cell CPT inconclusive, DT40 TDP1 no CPT inconclusive, IL-1B inflam inh 8.2 and HT1080-NT tox 0.8%.
